FLuc counter = counter-screen for miR-21 project: firefly luciferase inhibitors or activators. Potency, µM (doses to about 57.5 µM), inactives show at the top dose activity change, negative = inhibition, actives largely listed as inhibitors. purified FLuc, Km substrates, luminescence inhibition. P08659. AID 588342. 360,000 tested, 6.9% active;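 note: plate controls were vehicle for no effect and reference inhibitor for full effect; nearly all actives have a fitted effect of over 55% in size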
Target sequence (P08659 whole entry, looked up): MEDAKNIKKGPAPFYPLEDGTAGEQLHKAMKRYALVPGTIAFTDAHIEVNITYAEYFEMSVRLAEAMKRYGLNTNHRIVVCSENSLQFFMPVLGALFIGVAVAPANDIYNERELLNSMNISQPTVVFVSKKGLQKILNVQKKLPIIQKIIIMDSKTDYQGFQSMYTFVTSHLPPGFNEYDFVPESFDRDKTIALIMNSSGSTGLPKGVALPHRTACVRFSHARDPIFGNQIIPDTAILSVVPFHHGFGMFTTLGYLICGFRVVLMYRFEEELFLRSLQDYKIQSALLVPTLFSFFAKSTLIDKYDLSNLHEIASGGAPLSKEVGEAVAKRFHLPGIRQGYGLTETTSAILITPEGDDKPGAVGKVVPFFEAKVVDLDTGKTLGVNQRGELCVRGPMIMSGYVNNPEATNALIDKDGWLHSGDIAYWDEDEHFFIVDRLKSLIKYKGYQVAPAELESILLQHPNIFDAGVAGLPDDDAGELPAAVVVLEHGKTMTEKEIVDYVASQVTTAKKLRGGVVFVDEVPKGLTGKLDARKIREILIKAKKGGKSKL
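Biochemical qHTS of compounds, final roughly 60 µM downward over six points, against 10 nM purified firefly luciferase using Km concentrations of substrates (10 uM D-luciferin, 10 uM ATP) in Tris acetate pH 7.5 buffer; luminescence output.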
SMN2 splice up = enhancers of SMN2 splice variant expression | HEK293 SMN2-luciferase splicing reporter, luminescence, 30-36 h | 210,000 tested, 2.8% active | Potency, µM (top dose mostly 46.1 µM), without a hit: top-dose activity change, positive = activation, most hits filed as activators; note: % of control where 0% means no effect; nearly all actives have a fitted effect of over 55% in size
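HEK293 cells carry an SMN2 […]–luciferase reporter in which exon 7 inclusion puts luciferase in frame. Cells were plated 10-12 h before compound addition, then incubated 30-36 h at 37C. ONE-Glo luminescence was read; sodium butyrate at 4.5 mM final served as control.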
NPC1 prom act = activators of NPC1 promoter | Huh7 NPC1 promoter luciferase reporter, 24 h | Potency, µM (series often up to 9.22 µM), without a hit: at the highest dose activation, most hits filed as activators | 320,000 tested, 2.4% active; note: % of control where 0% means no effect; nearly all actives have a fitted effect of over 60% in size
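Huh7 cells stably carrying NPC1 promoter–luciferase, plated in Opti-MEM with 10% FBS for 2 h, were exposed to compound in DMSO for 24 h at 37 °C; luciferase reagent was added for 10 min and luminescence read.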
ELG1 genotoxic = genotoxicity induction in ELG1-luciferase HEK293T cells. HEK293T ELG1-luciferase reporter, luminescence, 16 h. Potency, µM (top dose mostly 46 µM), for inactives: at the top dose activity change, positive = activation, most hits filed as activators. 330,000 tested, 1.3% active. AID 504466; note: % of control where 0% means no effect; nearly all actives have a fitted effect of over 60% in size
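Genotoxicity was scored as increased ELG1-luciferase reporter signal, measured by ONE-Glo luminescence (30 min, room temperature). Compound or vehicle exposure of the HEK293T reporter cells lasted 16 hr at 37°C.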
Rab9 promoter act = Rab9 promoter activation; Huh7 Rab9 promoter-luciferase reporter, luminescence, 24 h; Potency, µM (highest dose often 9.22 µM), for the others: top-dose activation, negative = inhibition, actives largely listed as activators; 320,000 tested, 2.8% active; AID 485297; note: % of control where 0% means no effect; nearly all actives have a fitted effect of over 60% in size
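Luminescence from Amplite-detected luciferase (10 minutes, ambient) reports Rab9 promoter activation. Before that, stable Rab9-luciferase Huh7 cells (1500/well, reduced-serum OP-MEM I plus 10% FBS) were exposed to compound for 24 hours at 37C.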
* hit, by the source's call; ? = inconclusive; . = not tested or not shown; [ ] = remark or other dose. Shown are actives, neighbours in structure and some others; about 7.5% of the full set was active somewhere. Calls come from the whole dose curve; as a rule, active = well fitted curve in the direction sought with a large enough effect; inconclusive = small, poorly fitted or top-dose-only effect, or another doubt; inactive = no such curve, though single readings can be large; an effect the other way counts as inactive or inconclusive. Potency is the fitted concentration of half-maximal effect.

SMILES	FLuc counter	SMN2 splice up	NPC1 prom act	ELG1 genotoxic	Rab9 promoter act
O=C(O)c1ccccc1-c1nc2ccccc2[nH]1	13µM*	13%	18%	8%	?
CC1(C)CC(=O)c2sc(NC(=O)CN3C(=O)CCC3=O)nc2C1	0%	0%	4%	-6%	-5%
COc1ccc2nc(NC(=O)c3ccccc3-c3ccccc3C(=O)O)sc2c1	?	-1%	-1%	6%	-12%
O=C(COc1ccccc1Br)NC1CC1	-17%	.	12%	?	4%[1.84 µM]
C/C(CCC(C)C)=N\Nc1cc(C)c2ccccc2n1	12µM*	2%	-9%	-1%	4%
CCOC(=O)c1cc(NC(=O)c2ccc(C)cc2)c(=O)n2c1oc1ccccc12	-1%	4%	.	.	.
COc1cc(/C=N\NC(=O)c2ccc(-c3ccccc3)cc2)cc(OC)c1O	9.5µM*	.	4%	4%	21%
COc1ccc(-n2cnc3ccccc32)cc1	?	-10%	4%	-15%	3%
Cc1cccn2c(=O)nc(SCC(=O)c3ccccc3)nc12	-2%	.	17%	21µM*	18%
O=C(c1cc(-c2cccnc2)nc2ccc(Br)cc12)N1CCN(c2ncccn2)CC1	21µM*	-16%	-1%	-10%	3%
Cc1ccc(OCC(=O)Nc2ccc(-c3nc4ccc(C)cc4o3)cc2)cc1	-2%	0.63µM*	.	.	.
Cc1ccc(-c2nn(-c3ccccc3)cc2CO)o1	12µM*	8.9µM*	?	?	?
Cc1cccc(N(O)C(=O)Nc2cccc(Cl)c2)c1	17µM*	.	24%	?	28%
COc1cccc(C(=O)Nc2cc3c(cc2C(C)=O)OCCO3)c1	5.4µM*	29%	0%	4%	0%
N#Cc1c(Cn2cncn2)nc(=O)n(-c2ccccc2)c1N	-1%	3%	-2%	0%	-10%
Cc1ccc(Cn2ccc(NC(=O)c3cc(C)on3)n2)cc1	?	-5%	18%	?	25%
O=C(N/N=C/c1ccsc1)c1ccccn1	15µM*	.	2.8µM*	?	4.5µM*
CCOC(=O)CSc1ccc(S(=O)(=O)N(CC)CC)cc1[N+](=O)[O-]	-2%	.	-11%	0%	1%
Cc1cc2ncc(-c3ncc(C(F)(F)F)cc3Cl)cn2n1	1.3µM*	1.3µM*	0.71µM*	?	0.4µM*
CC(C)(C)NC(=O)C1Cc2ccccc2CN1C(=O)Nc1cccc(Cl)c1 (configuration not stated)	2%	-11%	1%	-3%	4%
Cc1ccc(NC(=O)c2c(Cl)n(C)c3ccccc23)cc1	3.4µM*	?	?	11%	23%
CN(C)S(=O)(=O)c1ccc(C(=O)Nc2cccc(S(=O)(=O)NC3=NCCC3)c2)cc1	-19%	.	-2%	0%	-3%
Cc1cc(C)nc(NC(N)=NC2CCCCC2)n1	0%	-6%	0%	-10%	-8%
O=C(COC(=O)CCC1CCCC1)NCc1ccc(Cl)cc1	2%	1%	-6%	0%	0%
Clc1ccc(-c2cc(-c3ccccc3)on2)cc1	0.85µM*	.	1.4µM*	?	1.3µM*
SMILES	FLuc counter	SMN2 splice up	NPC1 prom act	ELG1 genotoxic	Rab9 promoter act
COc1ccc(NC(=O)c2ccc3c(c2)C(=O)N(CC2CCCO2)C3=O)cc1O (configuration not stated)	?	.	1%	2%	-6%
OC1CCCCC1Sc1nc2ccccc2s1 (configuration not stated)	17µM*	-8%	?	?	?
Clc1ccc(Cn2nc(-c3ccccc3)nc2-c2ccccc2)cc1	15µM*	?	22%	11%	23%
O=C1/C(=C/c2ccc3c(c2)OCO3)Oc2cc(OCC(=O)N3CCC[C@H]3C(=O)O)ccc21	0.54µM*	.	2%	-2%	-1%
COc1ccc(-c2csc(NC(=O)c3cccs3)c2C(=O)O)cc1OC	24µM*	16%	13%	-3%	15%
O=C(Cn1nc2ccccc2n1)N/N=C/c1cc(Cl)cc([N+](=O)[O-])c1O	?	-23%	-1%	6%	-3%
Cc1cc(C)cc(NC(=O)CCc2nc3sc4c(c3c(=O)[nH]2)CCCC4)c1	5%	.	-10%	0.73µM*	-26%
CN(C)C(CNC(=O)c1cc2ccccc2oc1=O)c1ccccc1 (configuration not stated)	15µM*	.	3.5µM*	?	?
CCCCn1c(SCc2nc3ccccc3s2)nc2ccccc2c1=O	-1%	-49%	-2%	7%	-4%
O=C(NC1CCOC1)c1cc(COc2cccc(C(F)(F)F)c2)on1 (configuration not stated)	24µM*	.	0%	?	?
COCc1nc(-c2ccc(-c3ccc(OC)cc3)nc2OC)no1	?	19%	13%	12%	24%
Cc1nc2cc(NC(=O)Nc3nccs3)ccc2n1C	4.3µM*	14µM*	1.4µM*	2.6µM*	1.4µM*
CC(=O)c1cccc(NC(=O)NC2CCCCC2)c1	?	13%	3%	1%	-5%
CC(=O)Oc1ccccc1C(=O)N1CCN(S(=O)(=O)c2ccc3ccccc3c2)CC1	5%	.	0%	3%	-9%
COCCN(CCOC)S(=O)(=O)c1ccc(C(=O)Nc2sc3c(c2C(=O)OC)CCN(C)C3)cc1	-1%	.	.	.	.
COc1cccc(OCc2cc(C(=O)N(C)Cc3nc4ccccc4[nH]3)no2)c1	11µM*	.	3.2µM*	?	?
CC(=O)Nc1cccc(NC(=O)c2cccc3cccnc23)c1	13µM*	.	-1%	-4%	23%
COC(=O)Cc1ccc(NC(=S)NCCO)cc1	-1%	.	-2%	-5%	-4%
CCc1c(-c2ccccc2)nc2sc3c(c2c1N)CCCC3	1.7µM*	.	26%	-4%	?
COc1cc(NC(=O)CN(C)S(=O)(=O)c2cccs2)cc(OC)c1	-3%	.	-2%	1%	1%
CC(=O)N1CCN(C(=S)c2ccc(-c3ccc(Cl)cc3)o2)CC1	?	.	0%	0%	-1%
CN(C)C(=O)c1ccc(NC(=O)c2cncc(Br)c2)cc1	?	?	17%	-4%	22%
Fc1ccccc1N1CCN(c2cnc3ccccc3n2)CC1	2.1µM*	2.8µM*	.	.	.
Cn1c(NC(=O)/C=C/c2ccccc2)cc(=O)n(C)c1=O	21µM*	7.9µM*	16%	?	?
Cn1cnc([N+](=O)[O-])c1SCCO	-3%	.	2%	2%	-5%
COc1ccc(-c2cc3nc(C)n(N)c(=O)c3s2)cc1	0.076µM*	.	0.079µM*	?	0.0032µM*
Cc1ccc(OCC(=O)O/N=C(\N)c2ccccn2)cc1C	12µM*	.	2.2µM*	8.2µM*	?
Cc1ccc(OCC(=O)N2CCCCCC2)c(C)c1	-22%	7.1µM*	19%	?	13%
